In PubChem BioAssay:
Inconclusive results are not listed. Activity calls are given as the source filed them. Unless noted, how the calls were made is not given here.

Tests used:
[1] = test system: Hepatitis C virus NS3 helicase; assay: HCV NS3 helicase inhibitors, primary screen, biochemical, fluorescence polarization, LOPAC1280 library (AID 687035; in the data active means inhibition above about 37%); conditions: Purified HCV NS3 helicase, Cy5-dT15 ssDNA binding fluorescence polarization; stronger effect = higher value; concentration not given here
[2] = Cy5 fluorescence quenching or enhancement artefacts, artefact control for HCV NS3 helicase inhibitor project, biochemical, LOPAC1280 (AID 687037); conditions: Cy5-DNA-NS3h complex fluorescence interference counterscreen
[3] = sensitizers of A549 cells to miR-34 induction, primary screen, imaging, A549 dox-inducible miR-34, nuclei and caspase counts (AID 1347080;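 active means compounds whose cell count with miR-34 switched on is under 0.7 times the count with it off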); conditions: A549 miR-34 inducible, Hoechst nuclei count, 48 h
[4] = viability rescue of complex I mutant cybrids, primary screen, cell-based, galactose medium, ATP luminescence (AID 1645843;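 active means z-score of at least 1.8 in each of two replicates, scored against plate mean and spread of sample wells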;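 further: positive z means more ATP and so rescue of galactose-driven cybrid death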); conditions: complex I mutant cybrid cells, 72 h, stronger effect = higher value
[5] = circadian clock period modulators, cell-based, LOPAC library, luminescence reporter (AID 2774); conditions: circadian reporter cells, at 7 µM, actives lie on both sides;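 further: values are relative to mean of DMSO wells on each plate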
[6] = target: ATP-dependent translocase ABCB1 (Homo sapiens) (UniProt P08183); assay: MDR1 (ABCB1) efflux transporter inhibition, cell-based (AID 377; in the data active means fluorescence slope change above about 50%); conditions: MDR1-expressing cells, fluorescent substrate accumulation slope; stronger effect = higher value; concentration not given here
[7] = hESC survival regulators, cell-based (AID 493140); conditions: human embryonic stem cell survival screen; stronger effect = higher value;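 further: cells exposed to compounds for four days before counting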
[8] = liver-stage malaria parasite growth inhibition, primary screen, cell-based, HepG2, luciferase luminescence, HepG2 viability (AID 624349; in the data active means parasite load remaining mostly below about 12%, no sharp cut-off; inactive means mostly above about 10%;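 further: 100% = mean of DMSO negative control wells on the same plate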); conditions: P. berghei liver stage in HepG2, luciferase luminescence, concentration not given here; parasite load remaining: stronger effect = lower value; viability: measured here: HepG2 viability without parasites
[9] = stronger effect = lower value, cell number ratio, induced over uninduced
[10] = measured here: relative caspase fold change +Dox/-Dox
[11] = measured here: total cells with miR-34 induction, stronger effect = lower value
[12] = measured here: total cells without miR-34 induction

Chain of ATP-dependent translocase ABCB1 (Homo sapiens) (P08183 whole entry, looked up): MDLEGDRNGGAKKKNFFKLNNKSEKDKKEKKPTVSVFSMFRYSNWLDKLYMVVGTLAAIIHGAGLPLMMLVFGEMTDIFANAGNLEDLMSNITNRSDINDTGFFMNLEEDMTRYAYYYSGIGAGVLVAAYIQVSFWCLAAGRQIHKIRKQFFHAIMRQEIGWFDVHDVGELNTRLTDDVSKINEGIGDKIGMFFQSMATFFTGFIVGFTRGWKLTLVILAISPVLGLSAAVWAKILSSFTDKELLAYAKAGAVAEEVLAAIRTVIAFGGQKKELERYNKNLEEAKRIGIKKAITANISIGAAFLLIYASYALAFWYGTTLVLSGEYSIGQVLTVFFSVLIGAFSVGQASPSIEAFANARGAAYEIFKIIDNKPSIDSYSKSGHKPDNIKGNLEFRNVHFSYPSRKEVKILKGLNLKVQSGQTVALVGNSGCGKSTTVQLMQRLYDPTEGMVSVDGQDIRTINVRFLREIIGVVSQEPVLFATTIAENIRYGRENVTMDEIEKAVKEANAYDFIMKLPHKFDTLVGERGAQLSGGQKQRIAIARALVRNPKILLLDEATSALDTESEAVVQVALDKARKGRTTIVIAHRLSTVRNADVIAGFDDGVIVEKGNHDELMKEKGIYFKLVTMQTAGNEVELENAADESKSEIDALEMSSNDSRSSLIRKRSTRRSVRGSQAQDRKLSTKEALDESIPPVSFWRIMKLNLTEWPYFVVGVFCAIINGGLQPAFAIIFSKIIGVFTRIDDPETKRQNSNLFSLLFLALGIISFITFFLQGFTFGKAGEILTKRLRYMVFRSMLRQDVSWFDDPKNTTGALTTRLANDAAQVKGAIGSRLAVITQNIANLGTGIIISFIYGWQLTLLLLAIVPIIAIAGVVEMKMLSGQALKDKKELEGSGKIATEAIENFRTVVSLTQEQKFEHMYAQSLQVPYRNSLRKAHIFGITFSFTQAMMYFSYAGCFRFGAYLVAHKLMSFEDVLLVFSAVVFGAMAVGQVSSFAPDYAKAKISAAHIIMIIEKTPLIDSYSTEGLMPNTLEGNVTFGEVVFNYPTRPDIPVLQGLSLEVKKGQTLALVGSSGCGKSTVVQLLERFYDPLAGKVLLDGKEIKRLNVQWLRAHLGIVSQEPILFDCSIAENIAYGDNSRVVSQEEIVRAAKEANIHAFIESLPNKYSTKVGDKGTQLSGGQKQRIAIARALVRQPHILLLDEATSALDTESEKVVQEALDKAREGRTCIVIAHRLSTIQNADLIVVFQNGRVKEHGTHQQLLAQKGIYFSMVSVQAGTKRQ

| SMILES | inhibition [1] | fluorescence ratio (interference) [2] | fold change [3, 9] | fold change [3, 10] | cell count [3, 11] | cell count [3, 12] | z-score [4] | period change [5] | fluorescence slope change [6] | survival [7] | parasite load remaining [8] | viability [8] [%] |
| --- | --- | --- | --- | --- | --- | --- | --- | --- | --- | --- | --- | --- |
| NC[C@H]1O[C@@H](n2cnc3c(N)ncnc32)[C@H](O)[C@@H]1O | -3% (inactive) | 1 (inactive) | 1.07 (inactive) | 1.37 | 9860 | 9210 | 1.03 (inactive) |  |  |  |  |  |
| CC[C@@H]1Cc2cc(O)ccc2C2=C1c1ccc(O)cc1C[C@H]2CC | 0% (inactive) | 1 (inactive) | 1.3 (inactive) | 0.93 | 4580 | 3520 | -0.765 (inactive) | -0.02 h (inactive) |  |  |  |  |
| CC(=O)O[C@H]1CC2(C)[C@@H](C[C@@H](O)[C@H]3[C@@]4(C)CC[C@@H](O)[C@@H](C)[C@@H]4CC[C@@]32C)C1=C(CCC=C(C)C)C(=O)O (stereo not given in full) | -2% (inactive) | 1 (inactive) | 0.982 (inactive) | 1.41 | 9740 | 9920 | 4.71 (active) | -0.06 h (inactive) |  |  |  |  |
| N.N.N.N.N.N.N.N.N.N.N.N.N.N.O.O.[Cl-].[Cl-].[Cl-].[Cl-].[Cl-].[Cl-].[Ru+4].[Ru+5].[Ru+5] | -98% (inactive) | 0 (active) | 1.03 (inactive) | 0.871 | 10700 | 10400 | -0.735 (inactive) | 0.18 h (inactive) |  |  |  |  |
| C[N+](C)(C)CCOP(=O)(O)OP(=O)([O-])OC[C@H]1O[C@@H](n2ccc(N)nc2=O)C(O)[C@H]1O (stereo not given in full) | -3% (inactive) | 1 (inactive) | 1.01 (inactive) | 1.19 | 10900 | 10800 | 0.115 (inactive) |  |  |  |  |  |
| O=C1O/C(=C/Br)CCC1c1cccc2ccccc12 (stereo not given) | 0% (inactive) | 1 (inactive) | 0.964 (inactive) | 0.87 | 4330 | 4490 |  | -0.24 h (inactive) |  |  |  |  |
| N=C(N)c1ccc(OCCCCCOc2ccc(C(=N)N)cc2)cc1 (tested in a mixture with another compound) | -1% (inactive) | 1 (inactive) | 1.03 (inactive) | 0.748 | 3790 | 3670 | -1.29 (inactive) | 0.16 h (inactive) |  |  |  |  |
| CNc1ncnc2c1ncn2[C@H]1C[C@H](OP(=O)(O)O)[C@@H](COP(=O)(O)O)O1 | -4% (inactive) | 1 (inactive) | 1.08 (inactive) | 1.03 | 10600 | 9840 | 0.465 (inactive) | -0.03 h (inactive) |  |  |  |  |
| COc1cc(=O)n(C)c2c(OCC(O)C(C)(C)O)cccc12 (stereo not given) |  |  | 0.801 (inactive) | 1.04 | 8320 | 10400 |  | -0.165 h (inactive) | -8.1% (inactive) | 2.75 (inactive) | 88% (inactive) | 97.7 |
